Test results reported in PubChem BioAssay (Tox21).
Inconclusive results are not listed. Active and inactive are the calls of the source. Unless noted, calls come from the whole dose curve; as a rule, active = well fitted curve in the direction sought with a large enough effect in the repeat runs; inconclusive = weak or mixed curves; inactive = no such curve, though single readings can be large; an effect the other way counts as inactive or inconclusive.

Columns and labels:
[1] = qHTS assay to identify small molecule agonists of the hypoxia (HIF-1) signaling pathway - cell viability counter screen (AID 1224844; calls by dose curve; note: nearly all actives have a fitted effect of over 50% in size; note: potency is the fitted concentration of half-maximal effect)
In short: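 Viability counter screen: HRE-bla ME-180 cells plated 5 hrs before compound addition, treated 17 hrs at 37C and 5% CO2, then CellTiter-Glo added after the FRET reporter read; luminescence after 30 min.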

[2] = qHTS assay to identify small molecule agonists of H2AX (AID 1224845; active = well fitted activation curve with a large enough effect in the signal ratio in the repeat runs, not every such curve was filed as active; the % refers to the signal ratio; note: potency is the fitted concentration of half-maximal effect)
In short: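 Wild-type CHO-K1 cells plated overnight, then exposed 3 hr at 37C to compounds at 15 concentrations (0.76% DMSO). Lysed, then HTRF anti-pH2AX(S139)-cryptate/anti-H2AX-d2 detection after 24 hr at room temperature; emissions 665 and 620 nm.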

[3] = qHTS assay to identify small molecule agonists of H2AX - cell viability counter screen (AID 1224847; calls by dose curve; note: nearly all actives have a fitted effect of over 30% in size; note: potency is the fitted concentration of half-maximal effect)
In short: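 After overnight plating of 1000 CHO-K1 cells per well, a 15-concentration compound series was applied for 3 hr at 37C. Luminescence from CellTiter-Glo, read following 30 min at room temperature, reflected cell viability.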

[4] = qHTS assay to identify small molecule antagonists of the estrogen related receptor (ERR) signaling pathway from Tox21 library (AID 1224848); note: nearly all actives have a fitted effect of over 50% in size; note: potency is the fitted concentration of half-maximal effect
In short: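 Tox21 10K compounds in DMSO tested for ERR pathway antagonism in NTP's ERR cell line; 18 h, 37 C exposure; ONE-Glo luminescence.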

[5] = qHTS assay to identify small molecule agonists of the estrogen related receptor (ERR) signaling pathway from Tox21 library (AID 1224849; calls by dose curve; note: nearly all actives have a fitted effect of over 15% in size); conditions: ERR reporter cell line, ONE-Glo luciferase, 18 h; at 92.4 µM (top of the series) unless noted
In short: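 Quantitative HTS in agonist format: NTP ERR cell line, compounds transferred in DMSO after 6 h plating, 18 h incubation at 37 C, ONE-Glo luminescence endpoint.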

[6] = qHTS RealTime-Glo MT Cell Viability Assay in HepG2 cells - 24 hour (AID 1224867); note: nearly all actives have a fitted effect of over 50% in size; note: potency is the fitted concentration of half-maximal effect
In short: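 Cells + NanoLuc/prosubstrate dispensed (600 cells/well) → 5 h at 37 C/5% CO2 → compounds in DMSO transferred → 40 h incubation at 37 C, luminescence read at 0, 8, 16, 24, 32, 40 h.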

[7] = qHTS RealTime-Glo MT Cell Viability Assay in HEK293 cells - 32 hour (AID 1224868); note: nearly all actives have a fitted effect of over 50% in size; note: potency is the fitted concentration of half-maximal effect
In short: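 Tox21 10K qHTS, HEK293, 600 cells/well, RealTime-Glo reagent co-dispensed with cells; 5 h preincubation, compound by pintool, 37 C, luminescence at 0–40 h.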

[8] = A CellTox Green Cytotoxicity Assay to monitor cytotoxicity in HEK293 cells - 0 hour (AID 1224869); note: nearly all actives have a fitted effect of over 50% in size
In short: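 Dead-cell fluorescence measured kinetically: asymmetric cyanine dye, HEK293, 600 cells/well, 5 h settle, 23 nL cpd/DMSO, 37 C, reads 0–40 h every 8 h.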

[9] = qHTS RealTime-Glo MT Cell Viability Assay in HepG2 cells - 40 hour (AID 1224870); note: nearly all actives have a fitted effect of over 50% in size; note: potency is the fitted concentration of half-maximal effect
In short: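 HepG2 cells mixed with RealTime-Glo MT reagents (NanoLuc plus cell-permeant prosubstrate) were seeded at 600 cells/well, incubated 5 h at 37 C/5% CO2, then pinned with compounds in DMSO; nonlytic luminescence tracked viability during 40 h treatment.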

[10] = qHTS assay to identify small molecule agonists of the hypoxia (HIF-1) signaling pathway (AID 1224846; active = well fitted activation curve with a large enough effect in the signal ratio in the repeat runs, not every such curve was filed as active; the % refers to the signal ratio)
In short: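 Agonist mode reporter screen. ME-180 cells stably expressing bla under HRE control received test compounds in DMSO for 17 hrs (37C, 5% CO2), and beta-lactamase activity was then detected with the CCF4-AM FRET substrate.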
% is set by controls: 0 for no effect and ±100 for the full control effect.

CNC(=O)Oc1ccccc1C1OCCO1
inactive: Potency [1] | Potency [2] | Potency [3] | Potency [4] | activity change, positive = activation [5] 4.32% | Potency [6] | Potency [7] | Potency [8] | Potency [9]

CCC(=O)C(CCN(C)C)(c1ccccc1)c1ccccc1
inactive: Potency [1] | Potency [2] | outcome [10] | Potency [6] | Potency [7] | Potency [8] | Potency [9]

O=[N+]([O-])c1cccc(O)c1
inactive: Potency [1] | Potency [2] | outcome [10] | Potency [6] | Potency [7] | Potency [8]

N#CC(CCc1ccc(Cl)cc1)(Cn1cncn1)c1ccccc1 (centres undefined)
active: Potency [1] 30.9 µM | Potency [3] 50.5 µM | Potency [4] 17.2 µM | Potency [6] 38.9 µM | Potency [7] 17.4 µM | Potency [9] 49 µM
inactive: Potency [2] | activity change, positive = activation [5] -69.7% | Potency [8]

CCC#N
inactive: Potency [1] | Potency [2] | Potency [3] | Potency [4] | activity change, positive = activation [5] 0.336% | Potency [6] | Potency [7] | Potency [8] | Potency [9]

NC(=O)c1cc([N+](=O)[O-])cc([N+](=O)[O-])c1
inactive: Potency [1] | Potency [2] | outcome [10] | Potency [6] | Potency [7] | Potency [8] | Potency [9]

NC(=O)O
inactive: Potency [1] | Potency [2] | Potency [4] | activity change, positive = activation [5] -1.74% | Potency [6] | Potency [7] | Potency [8]

C=CC1CC=CCC1 (centres undefined)
inactive: Potency [1] | Potency [2] | Potency [3] | Potency [6] | Potency [7] | Potency [8]

CCOC(=O)N(C)C(=O)CSP(=S)(OCC)OCC
inactive: Potency [1] | Potency [2] | Potency [3] | Potency [6] | Potency [7] | Potency [8] | Potency [9]

COc1ccc(C(=O)N2CCCC2=O)cc1
inactive: Potency [1] | Potency [2] | Potency [3] | Potency [6] | Potency [7] | Potency [8] | Potency [9]

CCOP(=O)(OCC)OP(=O)(OCC)OCC
inactive: Potency [1] | Potency [2] | Potency [3] | Potency [6] | Potency [7] | Potency [8] | Potency [9]

CC(C)[N+](=O)[O-]
inactive: Potency [1] | Potency [2] | Potency [3] | Potency [6] | Potency [7] | Potency [8] | Potency [9]

O=C(Oc1ccc(Br)cc1)N1CCN2CCC1CC2
inactive: Potency [1] | Potency [2] | Potency [3] | Potency [6] | Potency [7] | Potency [8] | Potency [9]

O=C(Cc1ccccc1)OCc1ccccc1
inactive: Potency [1] | Potency [2] | Potency [3] | Potency [6] | Potency [7] | Potency [8] | Potency [9]

CC(Oc1ccc(Oc2ncc(C(F)(F)F)cc2Cl)cc1)C(=O)O (centres undefined)
active: Potency [1] 15.5 µM
inactive: Potency [2] | Potency [3] | activity change, positive = activation [5] -29.5% | Potency [6] | Potency [7] | Potency [8] | Potency [9]

C=CCC1=C(C)[C@@H](OC(=O)[C@@H]2[C@@H](C=C(C)C)C2(C)C)CC1=O
active: Potency [1] 54.9 µM | Potency [2] 56.6 µM | Potency [4] 21.7 µM | Potency [7] 13.8 µM
inactive: activity change, positive = activation [5] -64.6% | Potency [8] | Potency [9]

OC(c1ccccc1)(c1ccccc1)C1CCNCC1
inactive: Potency [1] | Potency [2] | Potency [3] | Potency [6] | Potency [7] | Potency [8] | Potency [9]

C[C@]12CC[C@H]3[C@@H](CC=C4C[C@@H](O)CC[C@@]43C)[C@@H]1CC[C@@H]2O
inactive: Potency [1] | Potency [2] | Potency [3] | Potency [6] | Potency [7] | Potency [8] | Potency [9]

Clc1cccc(N2CCNCC2)c1
inactive: Potency [1] | Potency [2] | Potency [3] | Potency [6] | Potency [7] | Potency [8] | Potency [9]

CCc1cc2c(s1)-n1c(C)nnc1CN=C2c1ccccc1Cl
inactive: Potency [1] | Potency [2] | Potency [3] | Potency [4] | Potency [6] | Potency [9]

ClC(Cl)C(Cl)Cl
inactive: Potency [1] | Potency [2] | Potency [3] | Potency [6] | Potency [7] | Potency [8] | Potency [9]

CCN(CC)c1nc(C)cc(OP(=S)(OC)OC)n1
inactive: Potency [1] | Potency [2] | Potency [3] | Potency [6] | Potency [7] | Potency [8] | Potency [9]

ClCC(Cl)Cl
inactive: Potency [1] | Potency [2] | Potency [3] | Potency [6] | Potency [7] | Potency [8] | Potency [9]

O=[N+]([O-])c1ccc(CBr)cc1
inactive: Potency [2] | Potency [3] | Potency [6] | Potency [7] | Potency [8] | Potency [9]
active: Potency [1] 24.2 µM

[Cl][Sn]([Cl])([Cl])[Cl]
inactive: Potency [1] | Potency [2] | Potency [3] | Potency [6] | Potency [9]

COc1cc(OC)nc(NC(=O)NS(=O)(=O)c2ncccc2C(=O)N(C)C)n1
inactive: Potency [1] | Potency [2] | Potency [3] | Potency [6] | Potency [7] | Potency [8] | Potency [9]
